Screens (PubChem BioAssay)
This is a sample that favours compounds with a hit; in the whole collection about 0.51% have one here.
E coli growth-1 = counter-screen for AddAB inhibitors: E. coli growth inhibition | E. coli V3065 growth, OD600 absorbance, 18 h | hit rate 0.27% among 330,000 | inhibition, % at 11.9 µM;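 active means inhibition above the campaign's mean inhibition across all tested compounds plus 3 SD, cut at about 9.9% in these data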;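 further: uninfected addAB+ strain grown without phage in ampicillin broth; 0% = DMSO wells and 100% = ciprofloxacin 0.95 µg/ml wells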
E coli growth-2 = E. coli growth inhibition; OD600 absorbance (no concentration beside the values); hit rate 0.21% among 330,000; Escherichia coli growth, OD600, 23 h; active compounds read low;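 active means OD600 absorbance below the run mean of sample wells minus 3.6 SD, in any replicate, cut at about 0.56 in these data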
phage Ecoli inh = E. coli growth loss with phage present | growth absorbance | inhibition, % at 11.9 µM | hit rate 0.26% among 360,000 | AID 651602; in the data active means inhibition above about 11%
AddAB inh = less growth of phage-infected E. coli with AddAB; hit rate 0.29% among 330,000; inhibition, % at 11.9 µM; E. coli expressing H. pylori AddAB, absorbance growth; in the data active means inhibition above about 12%;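 further: 0% = vehicle wells of infected cells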
Tat transport = E. coli Tat transport inhibition; inhibition, % at 10 µM; hit rate 0.036% among 340,000; E. coli MC4100 TorA-mCherry Tat export, fluorescence;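 active means mean replicate inhibition at least 50% and at least half of replicates individually reaching 50%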;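 further: exported cargo escapes ClpAP degradation while cytoplasmic cargo is degraded and loses fluorescence; 0% = median of neutral control wells and 100% = median of NaSCN control wells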
AddAB confirm = confirmation screen: growth loss of phage-infected E. coli expressing H. pylori AddAB | inhibition, % at 11.9 µM | hit rate 64% among 880 | E. coli V3065 expressing H. pylori AddAB, T4 phage, OD; T4 phage with gene 2 nonsense mutations | shares compounds with AddAB inh;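 active means mean inhibition above a set limit taken from the earlier primary screen, cut at about 13% in these data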;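 further: higher means less bacterial growth since AddAB block lets phage replicate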
RecBCD counter = AddAB counter-screen: growth loss of RecBCD+ E. coli infected with mutant T4 phage. AID 488955. E. coli V66 + mutant T4 phage, OD growth. hit rate 73% among 880. shares compounds with AddAB inh. inhibition, % at 11.9 µM;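 active means mean inhibition above the mean of solvent-only control wells plus 3 SD, cut at about 4% in these data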;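 further: optical density read after an 18 h incubation at 37 °C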
bact viab count = reduces bacterial viability, AddAB inhibitor counter-screen. shares compounds with AddAB inh. absorbance (AddAB counterscreen). inhibition, % at 11.9 µM. hit rate 35% among 880. AID 488956; in the data active means inhibition above about 25%
RecBCD conf = confirmation: growth loss of phage-infected RecBCD+ E. coli (RecBCD inhibitor screen) | shares compounds with phage Ecoli inh | E. coli V66 + T4 2- phage, growth OD | inhibition, % at 11.9 µM | hit rate 45% among 890;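 active means mean inhibition over triplicates exceeding the hit threshold derived in the original primary screen, cut at about 11% in these data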
Ecoli viability = bacterial viability inhibition counter-screen for RecBCD | shares compounds with phage Ecoli inh | E. coli viability, absorbance (OD) growth | inhibition, % at 11.9 µM | hit rate 29% among 890; in the data active means inhibition above about 20%;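 further: E. coli strain V66 grown with compound alone and no phage infection; 0% = bacteria with DMSO vehicle only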
AddAB counter = growth loss of phage-infected AddAB E. coli, RecBCD counter-screen. E. coli expressing H. pylori AddAB + T4 phage, OD growth; gene 2 mutant T4, recBCD-deleted host. shares compounds with phage Ecoli inh. inhibition, % at 11.9 µM. hit rate 45% among 890;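 active means mean inhibition above the solvent-only control wells' mean plus 3 SD, cut at about 22% in these data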;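 further: higher means less bacterial growth from phage killing when AddAB is blocked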
* hit, by the source's call; x = no result shown.

SMILES	E coli growth-1	E coli growth-2	phage Ecoli inh	AddAB inh	Tat transport	AddAB confirm	RecBCD counter	bact viab count	RecBCD conf	Ecoli viability	AddAB counter
COc1ccc(C=NNC(=O)CCSc2nc3ccccc3s2)cc1	x	0.714	x	x	x	x	x	x	x	x	x
O=c1c2ccccc2nc(N/N=C/c2c(O)ccc3ccccc23)n1O	23.7*	x	20.9*	19.1*	4.0	24.2*	20.5*	16.6	12.4*	16.0	16.9
COc1nsnc1NS(=O)(=O)c1ccc(NC(=S)NC(=O)c2ccncc2)cc1	62.0*	0.068*	29.1*	74.5*	7.8	75.6*	24.5*	34.0*	14.3*	10.4	33.2*
CCN(CC)c1ccc(/C=N/NC(=O)c2nnn(-c3nonc3N)c2C(C)C)c(O)c1	19.7*	x	11.1*	26.9*	-32.4	11.3	15.7*	6.9	6.5	9.3	8.5
CC(C)C(=O)NC(c1ccco1)c1ccc2cccnc2c1O (stereo not given)	15.4*	x	21.1*	16.1*	-11.2	5.6	14.7*	4.8	4.5	8.4	16.6
COc1ccc(C2=CC(=O)CC(c3ccc(F)cc3)C2)c(F)c1F (stereo not given)	x	0.692	x	x	x	x	x	x	x	x	x
CC(CCc1ccccc1)=NNC(=O)C1C2CCCCC21 (stereo not given)	x	0.705	x	x	x	x	x	x	x	x	x
COc1ccc(C2=CC(=O)C[C@H](c3ccc(Cl)cc3)C2)cc1	-1.1	x	2.1	1.7	11.8	x	x	x	x	x	x
CCN(CC)c1ccc(/C=N/NC(=O)c2cccc(S(=O)(=O)Nc3ccccc3OC)c2)c(O)c1	33.2*	x	28.2*	32.2*	-4.1	21.1*	26.1*	18.6	18.7*	23.5*	27.7*
CCN(CC)c1ccc(C=NNC(=O)c2ccoc2C)cc1	x	0.675	x	x	x	x	x	x	x	x	x
O=c1[nH]c(=O)n([C@H]2C[C@H](O)[C@@H](CO)O2)cc1C(F)(F)F	9.3	x	11.2*	13.0*	16.0	40.2*	9.6*	12.8	17.1*	13.0	26.5*
CC(NC(=O)NCc1ccc(F)cc1)C(=O)O (stereo not given)	x	0.701	x	x	x	x	x	x	x	x	x
O=C(NC(CO)C(O)c1ccc([N+](=O)[O-])cc1)C(Cl)Cl (stereo not given)	85.4*	0.0605*	72.5*	78.6*	-3.1	86.5*	83.6*	86.0*	79.4*	78.8*	73.7*
CCOc1ccc(NC(=O)c2ccc(NC(=O)c3cn4c5c(c(N6CCN(C)CC6)c(F)cc5c3=O)OCC4C)cc2)cc1 (stereo not given)	97.1*	0.0665*	99.3*	94.8*	87.9*	99.7*	100.3*	99.4*	103.1*	104.4*	104.2*
c1cncc(CNc2ccc3c(c2)OCO3)c1	-0.2	0.685	0.3	2.8	-11.8	x	x	x	x	x	x
Cc1c(Cl)c([N+](=O)[O-])nn1Cc1ccc(C(=O)Nc2ccc(Cl)cn2)o1	0.3	0.695	1.9	0.9	-6.5	x	x	x	x	x	x
CCCC(=O)NC(Nc1ccc(S(=O)(=O)Nc2cc(C)on2)cc1)(C(=O)OCC)C(F)(F)F (stereo not given)	0.2	0.71	3.8	2.3	-6.2	x	x	x	x	x	x
O=C(COc1ccccc1C=C1SC(=O)NC1=O)Nc1ccc(F)cc1	x	0.704	x	x	x	x	x	x	x	x	x
COc1ccccc1OCC(=O)N/N=C/C=C/c1ccc([N+](=O)[O-])o1	54.2*	x	11.7*	83.5*	19.6	101.2*	23.9*	93.8*	18.0*	22.7*	98.9*
CCc1cn([C@H]2C[C@H](O)[C@@H](CO)O2)c(=O)[nH]c1=O	14.3*	x	12.5*	18.7*	19.9	38.1*	11.4*	9.8	14.4*	8.1	22.6*
Nc1nc(N)c2c(ccc3nccc32)[nH]1	95.4*	x	95.9*	93.3*	11.4	97.5*	90.7*	101.9*	100.8*	103.0*	101.7*
CS(=O)(=O)n1nc(-c2ccc(Cl)cc2)nc1N	-1.7	0.665	2.0	-0.9	4.3	x	x	x	x	x	x
O=C(Cn1c(CO)nc2ccccc21)Nc1ccc2c(c1)OCCCO2	13.7*	0.688	12.1*	12.2*	-5.3	8.9	11.8*	10.0	5.0	8.1	3.9
COc1cc(C=NNc2nncc3ccccc23)cc(OC)c1OC	x	0.667	x	x	x	x	x	x	x	x	x
CCOC(=O)N1CCN(C(=O)c2cc3c(s2)-c2ccccc2OC3)CC1	1.6	0.7	3.6	0.2	3.5	x	x	x	x	x	x
SMILES	E coli growth-1	E coli growth-2	phage Ecoli inh	AddAB inh	Tat transport	AddAB confirm	RecBCD counter	bact viab count	RecBCD conf	Ecoli viability	AddAB counter
N#Cc1nccnc1S(=O)(=O)c1cccs1	12.7*	0.491*	18.3*	18.9*	x	64.4*	16.6*	16.1	17.2*	16.4	32.7*
COc1ccc(CN2CC(=O)N3C4c5ccc(OC)cc5OCC4C(c4ccccc4)[C@]3(C)C2=O)cc1 (stereo not given in full)	x	0.697	x	x	x	x	x	x	x	x	x
O=[N+]([O-])c1cc(F)c2cccnc2c1O	54.0*	0.0825*	39.5*	53.0*	-19.2	50.1*	48.6*	41.0*	53.3*	52.9*	48.5*
C(=NNc1nc2ccccc2s1)c1ccc2c(c1)OCO2	x	0.695	x	x	x	x	x	x	x	x	x
Oc1c(C(Nc2nc3ccccc3s2)c2ccco2)ccc2cccnc12 (stereo not given)	21.2*	0.661	14.5*	19.3*	-7.2	13.6*	13.3*	12.4	8.4	9.2	16.1
CCOC(=O)C=Cc1ccc(C(F)(F)F)cc1S(=O)(=O)NC(C)(C)C	x	0.68	x	x	x	x	x	x	x	x	x
O=c1[nH]c(=O)n(C2CC(O)C(CO)O2)cc1Br (stereo not given)	x	x	10.8	x	1.2	x	x	x	x	x	x
O=C(C1=CC(C2CCCCC2)CC(OCCCCO)O1)N1CCN(Cc2ccc3c(c2)OCO3)CC1 (stereo not given)	x	0.664	x	x	x	x	x	x	x	x	x
O=C(CN(Cc1ccc(F)cc1)C(=O)CNS(=O)(=O)c1ccc(F)cc1)NCC1CCCO1 (stereo not given)	0.5	0.677	-0.5	0.6	-0.6	x	x	x	x	x	x
CCn1cc(C(=O)O)c(=O)c2cc(F)c(N3CCN(C(=S)NC(=O)c4ccccc4C)CC3)cc21	100.4*	0.071*	97.1*	98.6*	58.6*	99.4*	100.7*	99.9*	103.6*	105.2*	104.3*
